Test results reported in PubChem BioAssay (NCI).
About 79,000 compounds went through this panel and 15% of them were active in at least one assay; those are over-represented in the sample as a whole. The source made the active and inactive calls. Cut-off read from the data, not from the text of the source: active = growth inhibition above about 70%; inactive = the rest.

Columns and labels:
[1] = NCI Yeast Anticancer Drug Screen. Data for the wt1 strain (AID 149);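 note: 0% = growth of vehicle-treated wt1 cultures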; settings: S. cerevisiae wt1 strain (SPY 50644) growth inhibition, hits give high values
In short: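 Yeast wt1 strain exposed to compounds; growth inhibition measured relative to vehicle-treated controls.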

[2] = NCI Yeast Anticancer Drug Screen. Data for the mgt1 strain (AID 153); settings: S. cerevisiae mgt1 mutant growth inhibition, hits give high values
In short: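 After exposure of the mgt1 yeast mutant to compound, growth was measured and reported as inhibition compared with vehicle controls.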

[3] = NCI Yeast Anticancer Drug Screen. Data for the rad50 strain (AID 155);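 note: 0% = growth of vehicle-only cultures of the same strain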; settings: S. cerevisiae rad50 strain growth inhibition, hits give high values
In short: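 Yeast carrying a defined DNA repair defect were exposed to test compounds, and growth was compared with vehicle-treated controls to give percent inhibition.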

[4] = NCI Yeast Anticancer Drug Screen. Data for the mec2-1 strain (AID 157); settings: S. cerevisiae mec2-1 strain, hits give high values
In short: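 Test agents were screened against the mec2-1 yeast strain, with defined DNA repair or cell cycle alteration. Growth was scored as inhibition against vehicle-only controls.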

[5] = NCI Yeast Anticancer Drug Screen. Data for the sgs1 mgt1 strain (AID 161);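 note: 0% = growth of cultures given vehicle only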; settings: S. cerevisiae sgs1 mgt1 strain, hits give high values
In short: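 Test agents were incubated with a DNA-repair-mutant yeast strain. Growth was then read and compared against vehicle-treated controls.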

[6] = NCI Yeast Anticancer Drug Screen. Data for the CLN2oe strain (AID 163);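 note: 0% = growth of vehicle-only control cultures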; settings: S. cerevisiae CLN2oe strain, hits give high values
In short: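 Here, growth inhibition in a cell-cycle-altered yeast strain after compound exposure was quantified against vehicle control growth.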

[7] = NCI Yeast Anticancer Drug Screen. Data for the cln2 rad14 strain (AID 165);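 note: 0% = growth equal to vehicle treated cultures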; settings: S. cerevisiae cln2 rad14 strain, hits give high values
In short: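 Growth of compound-exposed yeast (cln2 rad14 genotype) measured and expressed as inhibition relative to vehicle.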

[8] = NCI Yeast Anticancer Drug Screen. Data for the bub3 strain (AID 167); settings: S. cerevisiae bub3 mutant strain, hits give high values
In short: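 Compounds were applied to a genetically altered yeast strain carrying a cell-cycle control defect. Growth inhibition was scored against vehicle-treated controls.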

[9] = NCI Yeast Anticancer Drug Screen. Data for the wt2 strain (AID 169);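 note: 0% = growth of vehicle-treated yeast cultures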; settings: S. cerevisiae wt2 strain growth inhibition, hits give high values
In short: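 Genetically defined yeast strains from a DNA-repair/cell-cycle panel were used. Compound-exposed yeast growth was measured, and the inhibition was calculated relative to vehicle treatment.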

[10] = NCI Yeast Anticancer Drug Screen. Data for the mlh1 strain (AID 171);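 note: 0% = growth of vehicle-treated control cultures of the same strain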; settings: S. cerevisiae mlh1 strain growth inhibition, hits give high values
In short: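 Here the genetically defined yeast mutant is grown with each compound, and the extent to which its growth falls below that of vehicle-exposed cells is reported.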

[11] = NCI Yeast Anticancer Drug Screen. Data for the sgs1 strain (AID 173);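 note: 0% = growth of vehicle-only control cultures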; settings: S. cerevisiae sgs1 mutant, hits give high values
In short: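 Relative growth inhibition, referenced to vehicle, was determined in a yeast strain with a defined alteration affecting DNA damage repair or cell cycle control after compound exposure.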

[12] = NCI Yeast Anticancer Drug Screen. Data for the mlh1 rad18 strain (AID 175); settings: S. cerevisiae mlh1 rad18 strain growth inhibition, hits give high values
In short: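 In this whole-cell yeast screen, a strain with altered DNA damage repair is challenged with compound, and its growth is measured against matched vehicle-treated controls.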

[13] = NCI Yeast Anticancer Drug Screen. Data for the rad18 strain (AID 177); settings: S. cerevisiae rad18 mutant growth inhibition, hits give high values
In short: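 Screen uses a yeast strain with a defined lesion in DNA damage repair; compound effect is read as loss of growth compared to untreated vehicle cultures.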

[14] = NCI Yeast Anticancer Drug Screen. Data for the rad50EPP+ strain (AID 151);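 note: 0% = growth of vehicle-treated control cultures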; settings: S. cerevisiae rad50 mutant strain, hits give high values
In short: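 One strain with a rad50 alteration (rad50EPP+) was compound-treated, its growth then compared to that of vehicle controls.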

[15] = NCI Yeast Anticancer Drug Screen. Data for the rad14 strain (AID 159);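 note: 0% = growth of vehicle-treated control cultures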; settings: S. cerevisiae rad14 strain growth inhibition, hits give high values
In short: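 Yeast cells carrying a defined DNA-repair defect were exposed to compounds, and growth inhibition was calculated relative to vehicle-treated control cultures.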

[16] = at 5.0 µM (retest, dose inferred, filed as 0.5)
[17] = at 50.0 µM (retest, dose inferred, filed as 5.0)

Measured: growth inhibition

OC(c1ccc(F)cc1)(c1ccc(F)cc1)C1CC1
active: [1]; at 100.0 µM 90% | [3]; [17] 99% | [3]; at 100.0 µM 94% | [4]; [17] 100% | [4]; at 100.0 µM 95% | [5]; [17] 77% | [6]; at 100.0 µM 93% | [7]; [17] 73% | [8]; [17] 81% | [8]; at 100.0 µM 96% | [9]; at 100.0 µM 87% | [10]; at 100.0 µM 92% | [11]; at 100.0 µM 86% | [12]; [17] 100% | [13]; at 100.0 µM 95%
inactive: [1]; at 1.2 µM -38% | [1]; at 3.7 µM -33% | [1]; at 11.0 µM -36% | [1]; at 33.0 µM -27% | [2]; at 1.2 µM -36% | [2]; at 3.7 µM -47% | [2]; at 11.0 µM -47% | [2]; at 33.0 µM -51% | [2]; at 100.0 µM 20% | [3]; at 1.2 µM -31% | [3]; at 3.7 µM -32% | [3]; [16] 59% | [3]; at 11.0 µM -26% | [3]; at 33.0 µM 32% | [3]; at 50.0 µM 62.9% | [4]; at 1.2 µM -87% | [4]; at 3.7 µM -42% | [4]; [16] 68% | [4]; at 11.0 µM -67% | [4]; at 33.0 µM -32% | [4]; at 50.0 µM 40.1% | [5]; [16] -4% | [5]; at 50.0 µM 51.4% | [6]; at 1.2 µM -16% | [6]; at 3.7 µM -3% | [6]; at 11.0 µM -9% | [6]; at 33.0 µM -8% | [7]; [16] 41% | [7]; at 50.0 µM 28.9% | [8]; at 1.2 µM -32% | [8]; at 3.7 µM -27% | [8]; [16] 20% | [8]; at 11.0 µM -13% | [8]; at 33.0 µM -16% | [8]; at 50.0 µM 64.8% | [9]; at 1.2 µM -25% | [9]; at 3.7 µM -25% | [9]; at 11.0 µM -5% | [9]; at 33.0 µM -28% | [10]; at 1.2 µM -39% | [10]; at 3.7 µM -64% | [10]; at 11.0 µM -66% | [10]; at 33.0 µM -42% | [11]; at 1.2 µM -62% | [11]; at 3.7 µM -43% | [11]; at 11.0 µM -52% | [11]; at 33.0 µM -42% | [12]; [16] 67% | [12]; at 50.0 µM 64% | [13]; at 1.2 µM -8% | [13]; at 3.7 µM -11% | [13]; at 11.0 µM -21% | [13]; at 33.0 µM 46%

Cc1cc2c(cc1C(=O)CCC(=O)O)CC1(C2)Cc2cc(C)c(C(=O)CCC(=O)O)cc2C1
active: [12]; [17] 70%
inactive: [1]; at 1.2 µM 3% | [1]; at 3.7 µM 4% | [1]; at 11.0 µM 12% | [1]; at 33.0 µM 21% | [1]; at 100.0 µM 35% | [14]; at 1.2 µM 1% | [14]; at 3.7 µM 0% | [14]; at 11.0 µM 8% | [14]; at 33.0 µM 15% | [14]; at 100.0 µM 30% | [2]; at 1.2 µM 2% | [2]; at 3.7 µM 6% | [2]; at 11.0 µM 12% | [2]; at 33.0 µM 36% | [2]; at 100.0 µM 42% | [3]; at 1.2 µM 3% | [3]; at 3.7 µM 2% | [3]; [16] 13% | [3]; at 11.0 µM 9% | [3]; at 33.0 µM 21% | [3]; [17] 36% | [3]; at 50.0 µM 56.5% | [3]; at 100.0 µM 42% | [4]; at 1.2 µM -2% | [4]; at 3.7 µM 1% | [4]; [16] -4% | [4]; at 11.0 µM 12% | [4]; at 33.0 µM 26% | [4]; [17] 14% | [4]; at 50.0 µM 31.5% | [4]; at 100.0 µM 56% | [15]; at 1.2 µM -1% | [15]; at 3.7 µM 2% | [15]; at 11.0 µM 8% | [15]; at 33.0 µM 22% | [15]; at 100.0 µM 44% | [5]; [16] -4% | [5]; [17] 29% | [5]; at 50.0 µM 49.9% | [6]; at 1.2 µM -5% | [6]; at 3.7 µM 2% | [6]; at 11.0 µM 14% | [6]; at 33.0 µM 27% | [6]; at 100.0 µM 41% | [7]; [16] 16% | [7]; [17] 47% | [7]; at 50.0 µM 38.4% | [8]; at 1.2 µM -4% | [8]; at 3.7 µM 0% | [8]; [16] 13% | [8]; at 11.0 µM 9% | [8]; at 33.0 µM 17% | [8]; [17] 62% | [8]; at 50.0 µM 54.8% | [8]; at 100.0 µM 54% | [9]; at 1.2 µM 0% | [9]; at 3.7 µM 2% | [9]; at 11.0 µM 10% | [9]; at 33.0 µM 26% | [9]; at 100.0 µM 46% | [10]; at 1.2 µM 5% | [10]; at 3.7 µM 5% | [10]; at 11.0 µM 14% | [10]; at 33.0 µM 27% | [10]; at 100.0 µM 50% | [11]; at 1.2 µM 2% | [11]; at 3.7 µM 7% | [11]; at 11.0 µM 14% | [11]; at 33.0 µM 33% | [11]; at 100.0 µM 69% | [12]; [16] -1% | [12]; at 50.0 µM 67.8% | [13]; at 1.2 µM 1% | [13]; at 3.7 µM 1% | [13]; at 11.0 µM -3% | [13]; at 33.0 µM 22% | [13]; at 100.0 µM 63%
